Among the data in PubChem BioAssay (NCI) are growth inhibition values, retold here.

The panel holds about 79,000 compounds, 15% with a hit somewhere; the sample as a whole holds those more often. A number with no mark means an inactive call. Activity calls are given as the source filed them. Rule as the data show it: active = growth inhibition above about 70%; inactive = the rest.

Test [1] in a line: NCI Yeast Anticancer Drug Screen. Data for the rad50 strain (AID 155).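 Also: 0% = growth of vehicle-only cultures of the same strain.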 The note with it: S. cerevisiae rad50 strain growth inhibition, active compounds read high. The procedure, abridged: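 DNA repair mutant yeast, compound exposure, growth read-out; inhibition is taken relative to vehicle.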
The nature of test [2]: NCI Yeast Anticancer Drug Screen. Data for the mec2-1 strain (AID 157). The following applies: S. cerevisiae mec2-1 strain, active compounds read high. The procedure, abridged:
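Cells of the genetically defined mec2-1 yeast strain are incubated with test compound. Inhibition of growth is calculated against vehicle-treated controls.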

The nature of test [3]: NCI Yeast Anticancer Drug Screen. Data for the sgs1 mgt1 strain (AID 161).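 Also: 0% = growth of cultures given vehicle only.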 The following applies: S. cerevisiae sgs1 mgt1 strain, active compounds read high. The procedure, abridged:
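Test agents were incubated with a DNA-repair-mutant yeast strain. Growth was then read and compared against vehicle-treated controls.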

The nature of test [4]: NCI Yeast Anticancer Drug Screen. Data for the cln2 rad14 strain (AID 165).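 Also: 0% = growth equal to vehicle treated cultures.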 The following applies: S. cerevisiae cln2 rad14 strain, active compounds read high. The procedure, abridged: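 The screen exposed genetically defined yeast (cln2 rad14) to test compounds and scored growth inhibition relative to vehicle-treated controls.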
A short description of test [5]: NCI Yeast Anticancer Drug Screen. Data for the bub3 strain (AID 167). The following applies: S. cerevisiae bub3 mutant strain, active compounds read high. The procedure, abridged: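 In this screen, a yeast mutant lacking normal mitotic checkpoint function is challenged with compound. Relative growth versus vehicle gives the inhibition value.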
A short description of test [6]: NCI Yeast Anticancer Drug Screen. Data for the mlh1 rad18 strain (AID 175). The note with it: S. cerevisiae mlh1 rad18 strain growth inhibition, active compounds read high. The procedure, abridged: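 Compound-treated yeast growth, normalised to vehicle controls. Strain bears defined DNA repair mutations.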
The mark [7] stands for this setting: at 5.0 µM (retest, dose inferred, filed as 0.5).
[8] abbreviates: at 50.0 µM (retest, dose inferred, filed as 5.0).

On to `Cn1c2ccccc2c2cc3cnccc3cc21`, for which the growth inhibition was -98% in test [1] (setting [7]); 95% (active) in test [1] (setting [8]); 98.5% (active) in test [1] (at 50.0 µM); -50% in test [2] (setting [7]); 73% (active) in test [2] (setting [8]); 96.4% (active) in test [2] (at 50.0 µM). In addition, the growth inhibition in test [3] (setting [7]) was -57%; in test [3] (setting [8]), 82% (active); in test [3] (at 50.0 µM), 92.6% (active); in test [4] (setting [7]), -55%; in test [4] (setting [8]), 88% (active); in test [4] (at 50.0 µM), 96.3% (active). Besides, the growth inhibition in test [5] (setting [7]) is -68%; in test [5] (setting [8]) it was 89% (active); in test [5] (at 50.0 µM), 90.8% (active); in test [6] (setting [7]), -164%; in test [6] (setting [8]), 93% (active); in test [6] (at 50.0 µM), 98.7% (active).
In the case of `CC1(C)[C@@H]2CC[C@]1(C)[C@@H](OC(=O)CSC#N)C2`, the growth inhibition in test [1] (setting [7]) is 92% (active); in test [1] (setting [8]), 99% (active); in test [1] (at 50.0 µM), 99.4% (active); in test [2] (setting [7]) it was 74% (active); in test [2] (setting [8]), 100% (active); in test [2] (at 50.0 µM) it was 99.6% (active). The growth inhibition in test [3] (setting [7]) was 98% (active); in test [3] (setting [8]) it was 100% (active); in test [3] (at 50.0 µM) it was 99.3% (active); in test [4] (setting [7]), 24%; in test [4] (setting [8]), 99% (active); in test [4] (at 50.0 µM), 98.8% (active). In addition, the growth inhibition in test [5] (setting [7]) was 95% (active); in test [5] (setting [8]), 100% (active); in test [5] (at 50.0 µM), 99.6% (active); in test [6] (setting [7]), 75% (active); in test [6] (setting [8]) it was 99% (active); in test [6] (at 50.0 µM) it was 99.2% (active).
Turning to `CNC(C)C(=O)c1ccc2ccc3ccccc3c2c1` (stereo not given), the growth inhibition was -3% in test [1] (setting [7]); 24% in test [1] (setting [8]); 54.5% in test [1] (at 50.0 µM); -5% in test [2] (setting [7]); 12% in test [2] (setting [8]); 46.6% in test [2] (at 50.0 µM). The growth inhibition in test [3] (setting [7]) is -2%; in test [3] (setting [8]), 34%; in test [3] (at 50.0 µM) it was 58.9%; in test [4] (setting [7]), 0%; in test [4] (setting [8]), 16%; in test [4] (at 50.0 µM), 17.6%. For the same compound, the growth inhibition in test [5] (setting [7]) is -3%; in test [5] (setting [8]), 24%; in test [5] (at 50.0 µM), 67.8%; in test [6] (setting [7]) it was -6%; in test [6] (setting [8]) it was 28%; in test [6] (at 50.0 µM), 71.5% (active).
For the compound `CSC(C=P(c1ccccc1)(c1ccccc1)c1ccccc1)=Nc1ccccc1`, the growth inhibition in test [1] (setting [7]) is 58%; in test [1] (setting [8]), 98% (active); in test [1] (at 50.0 µM), 96.8% (active); in test [2] (setting [7]), 22%; in test [2] (setting [8]), 96% (active); in test [2] (at 50.0 µM), 99% (active). For the same compound, the growth inhibition in test [3] (setting [7]) is 23%; in test [3] (setting [8]), 98% (active); in test [3] (at 50.0 µM) it was 95.5% (active); in test [4] (setting [7]), 3%; in test [4] (setting [8]), 97% (active); in test [4] (at 50.0 µM), 98.3% (active). Moreover, the growth inhibition in test [5] (setting [7]) is 16%; in test [5] (setting [8]) it was 97% (active); in test [5] (at 50.0 µM), 98.2% (active); in test [6] (setting [7]), 15%; in test [6] (setting [8]) it was 97% (active); in test [6] (at 50.0 µM) it was 95.7% (active).
As to `CCOc1ccc(C=Nc2ccc(/C=C(\C)C(=O)OCCC(C)C)cc2)cc1`, the growth inhibition was 50% in test [1] (setting [7]); 98% (active) in test [1] (setting [8]); 97.6% (active) in test [1] (at 50.0 µM); 72% (active) in test [2] (setting [7]); 99% (active) in test [2] (setting [8]); 98.2% (active) in test [2] (at 50.0 µM). The growth inhibition was 85% (active) in test [3] (setting [7]); 99% (active) in test [3] (setting [8]); 97.5% (active) in test [3] (at 50.0 µM); 94% (active) in test [4] (setting [7]); 98% (active) in test [4] (setting [8]); 97.2% (active) in test [4] (at 50.0 µM). Moreover, the growth inhibition is 86% (active) in test [5] (setting [7]); 97% (active) in test [5] (setting [8]); 82.2% (active) in test [5] (at 50.0 µM); 92% (active) in test [6] (setting [7]); 99% (active) in test [6] (setting [8]); 98% (active) in test [6] (at 50.0 µM).
On to `Cc1c(N=Nc2c(S(=O)(=O)O)cc3cc(S(=O)(=O)O)c(N=Nc4c(C)n(C)n(-c5ccccc5)c4=O)c(O)c3c2O)c(=O)n(-c2ccccc2)n1C`, for which the growth inhibition in test [1] (setting [7]) was -20%; in test [1] (setting [8]) it was -13%; in test [1] (at 50.0 µM), 3.25%; in test [2] (setting [7]), -18%; in test [2] (setting [8]) it was -31%; in test [2] (at 50.0 µM), 32.8%. The growth inhibition is -7% in test [3] (setting [7]); 26% in test [3] (setting [8]); 4.15% in test [3] (at 50.0 µM); 7% in test [4] (setting [7]); 8% in test [4] (setting [8]); 36.4% in test [4] (at 50.0 µM). The growth inhibition was -19% in test [5] (setting [7]); -11% in test [5] (setting [8]); -29.4% in test [5] (at 50.0 µM); 5% in test [6] (setting [7]); -7% in test [6] (setting [8]); -6.6% in test [6] (at 50.0 µM).
In the case of `CCCCCCCCCCCCCCCC(=O)N(CCCN(CC)CC)C(C)CCCN(CC)CC` (stereo not given), the growth inhibition in test [1] (setting [7]) is 90% (active); in test [1] (setting [8]) it was 98% (active); in test [1] (at 50.0 µM) it was 60.1%; in test [2] (setting [7]), 28%; in test [2] (setting [8]), 99% (active); in test [2] (at 50.0 µM), 71.9% (active). The growth inhibition is 51% in test [3] (setting [7]); 99% (active) in test [3] (setting [8]); 44.9% in test [3] (at 50.0 µM); 36% in test [4] (setting [7]); 99% (active) in test [4] (setting [8]); 76.4% (active) in test [4] (at 50.0 µM). For the same compound, the growth inhibition is 53% in test [5] (setting [7]); 99% (active) in test [5] (setting [8]); 19.6% in test [5] (at 50.0 µM); 85% (active) in test [6] (setting [7]); 97% (active) in test [6] (setting [8]); 17.7% in test [6] (at 50.0 µM).
Consider `CCCCCCCCCCCCCCCCCC1=NCCN1`, for which the growth inhibition is 6% in test [1] (setting [7]); 98% (active) in test [1] (setting [8]); 54% in test [1] (at 50.0 µM); -4% in test [2] (setting [7]); 98% (active) in test [2] (setting [8]); 99.3% (active) in test [2] (at 50.0 µM). In addition, the growth inhibition in test [3] (setting [7]) is 1%; in test [3] (setting [8]), 98% (active); in test [3] (at 50.0 µM) it was 42%; in test [4] (setting [7]) it was 1%; in test [4] (setting [8]), 99% (active); in test [4] (at 50.0 µM), 98% (active). For the same compound, the growth inhibition in test [5] (setting [7]) is 8%; in test [5] (setting [8]), 98% (active); in test [5] (at 50.0 µM), 99.3% (active); in test [6] (setting [7]) it was -1%; in test [6] (setting [8]), 97% (active); in test [6] (at 50.0 µM), 99.2% (active).
Take `Clc1cc2ccccc2c2ccccc12`: the growth inhibition was 0% in test [1] (setting [7]); 62% in test [1] (setting [8]); 84.6% (active) in test [1] (at 50.0 µM); -3% in test [2] (setting [7]); 21% in test [2] (setting [8]); 10.8% in test [2] (at 50.0 µM). Further, the growth inhibition in test [3] (setting [7]) is -3%; in test [3] (setting [8]) it was 32%; in test [3] (at 50.0 µM), 75.2% (active); in test [4] (setting [7]), -3%; in test [4] (setting [8]) it was 6%; in test [4] (at 50.0 µM), -51.7%. Also, the growth inhibition in test [5] (setting [7]) is -2%; in test [5] (setting [8]), 64%; in test [5] (at 50.0 µM) it was 77.3% (active); in test [6] (setting [7]), -1%; in test [6] (setting [8]), 84% (active); in test [6] (at 50.0 µM) it was 93.2% (active).
Take `O=C(CC(C[N+](=O)[O-])c1ccc2c(c1)OCO2)c1ccccc1` (stereo not given): the growth inhibition in test [1] (setting [7]) was 0%; in test [1] (setting [8]) it was -3%; in test [1] (at 50.0 µM), -12.5%; in test [2] (setting [7]), 9%; in test [2] (setting [8]) it was 17%; in test [2] (at 50.0 µM) it was 17.1%. Further, the growth inhibition in test [3] (setting [7]) was -1%; in test [3] (setting [8]), -50%; in test [3] (at 50.0 µM) it was 33.9%; in test [4] (setting [7]) it was 4%; in test [4] (setting [8]), 16%; in test [4] (at 50.0 µM), 4.65%. Besides, the growth inhibition in test [5] (setting [7]) was 18%; in test [5] (setting [8]), 45%; in test [5] (at 50.0 µM), 88.2% (active); in test [6] (setting [7]), -4%; in test [6] (setting [8]) it was 9%; in test [6] (at 50.0 µM), 45.1%.
